PubChem BioAssay (NCATS)
Inconclusive results are not listed. Active and inactive are the calls of the source. The call rests on the fitted dose curve; in most records, active means well fitted curve in the direction sought with a large enough effect; inconclusive means small, poorly fitted or top-dose-only effect, or another doubt; inactive means no such curve, though single readings can be large; an effect the other way counts as inactive or inconclusive.

Columns and labels:
[1] = target: Cellular tumor antigen p53 (Homo sapiens) (UniProt P04637); experiment: Primary qHTS for small molecule compounds that upregulate eGFP-tagged delta133p53alpha (in N-terminal) cells. (AID 2060322); conditions: NCI-H358 eGFP-delta133p53alpha fluorescence, 24 h; activation: hits give high values;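 further: cells pre-induced with doxycycline then dosed without doxycycline; series mostly up to about 56 µM; 0% = DMSO vehicle and 100% = reference activator; nearly all actives have a fitted effect of over 75% in size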
In short: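 NCI-H358 cells pre-induced 24 h with 10 ng/ml doxycycline for eGFP-delta133p53alpha, plated dox-free and exposed 24 h at 37C to titrated compounds. Fixed, Hoechst-stained; gated GFP peak intensity by laser scanning cytometry, normalized to DMSO (0%) and 57.5 uM 5-azacytidine (100%).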

[2] = target: Aldehyde dehydrogenase, mitochondrial (Homo sapiens) (UniProt P05091); experiment: qHTS for Inhibitors of the Aldehyde Dehydrogenase Family (ALDH2) Primary screen (AID 2061308);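 further: plate controls were vehicle for no effect and reference inhibitor for full effect; nearly all actives have a fitted effect of over 55% in size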
[3] = target: Retinaldehyde dehydrogenase 3 (Homo sapiens) (UniProt P47895); experiment: qHTS for Inhibitors of the Aldehyde Dehydrogenase Family (ALDH1A3) Validation screen (AID 2061312); further: on the % scale 0 is the no-effect control and ±100 the full control effect; nearly all actives have a fitted effect of over 45% in size
[4] = target: Retinaldehyde dehydrogenase 3 (Homo sapiens) (UniProt P47895); experiment: qHTS for Inhibitors of the Aldehyde Dehydrogenase Family (ALDH1A3) Primary screen (AID 2061315);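 further: plate controls were DMSO vehicle for no effect and reference inhibitor for full effect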

Chain of Cellular tumor antigen p53 (Homo sapiens) (P04637 whole entry, looked up): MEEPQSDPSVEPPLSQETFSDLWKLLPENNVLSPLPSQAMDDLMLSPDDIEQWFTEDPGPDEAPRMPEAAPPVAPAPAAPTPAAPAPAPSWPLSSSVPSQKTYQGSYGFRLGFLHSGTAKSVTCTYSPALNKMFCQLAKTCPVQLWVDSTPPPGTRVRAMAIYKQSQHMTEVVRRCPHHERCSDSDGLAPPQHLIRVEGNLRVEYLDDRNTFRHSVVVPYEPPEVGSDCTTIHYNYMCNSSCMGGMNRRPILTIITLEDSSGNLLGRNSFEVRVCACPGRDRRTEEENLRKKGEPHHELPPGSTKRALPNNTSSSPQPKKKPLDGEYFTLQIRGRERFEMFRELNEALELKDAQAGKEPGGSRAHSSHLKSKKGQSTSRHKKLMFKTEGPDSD

Cc1cc(C(=O)Cn2cc(C#N)ccc2=O)c(C)n1Cc1ccccc1
inactive: activation [1] 6.21% | Potency [2] | Potency [3] | Potency [4]

COc1ccc(CCN(C)CCCOc2nsc(-c3ccccc3)n2)cc1OC
inactive: activation [1] 13.4% | Potency [2] | Potency [3] | Potency [4]

CCOCCn1nc(CC)c2nc(N3CCC(C(=O)O)CC3)nc(Nc3cc(C)ccn3)c21
inactive: activation [1] 0% | Potency [2] | Potency [3] | Potency [4]

CC(OC1OCCN(Cc2n[nH]c(=O)[nH]2)C1c1ccc(F)cc1)c1cc(C(F)(F)F)cc(C(F)(F)F)c1 (configuration not stated)
inactive: activation [1] 20.5% | Potency [2] | Potency [3] | Potency [4]

Cc1ccnc(NC(=O)C(C)c2cccc(C(=O)c3ccccc3)c2)c1 (configuration not stated)
inactive: activation [1] -19.6% | Potency [2] | Potency [3] | Potency [4]

Nc1nc(CC(=O)Nc2ccc(CCNCC(O)c3ccccc3)cc2)cs1 (configuration not stated)
inactive: activation [1] -11% | Potency [2] | Potency [3] | Potency [4]

COc1ccccc1Oc1ccc(N(Cc2cccnc2)S(=O)(=O)CC(F)(F)F)cc1
inactive: activation [1] -6.21% | Potency [2] | Potency [3] | Potency [4]

COC(=O)c1sccc1S(=O)(=O)Nc1ccc(Nc2ccccc2)cc1OC
inactive: activation [1] -5.73% | Potency [2] | Potency [3] | Potency [4]
